Results as given in the supplement of paper PMC9262897, “Low-cost anti-mycobacterial drug discovery using engineered E. coli” (Nature Communications, 2022).
Counter-ions that a name gives are not always drawn. ± gives the standard deviation of the averaged measurements.

What was measured:
Assay in all cases: growth (OD600 after 10 h); higher = more growth (less inhibition)
[1] = tested on: E. coli TESEC Alr+ wild-type control; conditions: compound 0.1 mM; raw OD600 reference: median of DMSO wells 0.241, cell-free background 0.041
Method: (§1)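 TESEC Mtb Alr E. coli, or the Alr+ wild-type control, in 384-well plates with Prestwick library compounds at 0.1 mM and 1% DMSO, across arabinose induction levels of 1E3 to 1E7 nM. Growth is read as OD600 after 10 h at 37 °C in triplicate biological replicates.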

[2] = tested on: E. coli TESEC Mtb Alr; conditions: compound 0.1 mM
Method: as §1

[3] = tested on: E. coli TESEC Mtb Asd; conditions: compound 0.1 mM
Method: (§2)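 TESEC E. coli strains in which the native enzyme is deleted and replaced by arabinose-inducible Mtb Asd, DapB, CysH or TrpD, each grown in its selective medium. Strains were screened against the Prestwick library at 0.1 mM and 1% DMSO in 384-well format at low and high arabinose induction. Growth is read as OD600 after 10 h in triplicate.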

[4] = tested on: E. coli TESEC Mtb DapB; conditions: compound 0.1 mM
Method: as §2

[5] = tested on: E. coli TESEC Alr+ wild-type control; conditions: compound 0.1 mM; raw OD600 reference: median of DMSO wells 0.49, cell-free background 0.052
Method: (§3)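 TESEC Mtb Alr E. coli (ΔaraC ΔtolC ΔentC Δalr ΔdadX, arabinose-inducible Mtb Alr) or the Alr+ wild-type control strain, grown in defined M9-fructose medium without D-alanine in 96-well plates with Prestwick library compounds at 0.1 mM and 1% DMSO. Low Alr induction is 0.1 µM arabinose and high induction is 10 mM arabinose.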

[6] = tested on: E. coli TESEC Mtb Alr; conditions: compound 0.1 mM; remark: listed apart in the source
Method: as §3

[7] = arabinose 1000 nM, raw OD600 reference: median of DMSO wells 0.294, cell-free background 0.041
[8] = arabinose 10000 nM, raw OD600 reference: median of DMSO wells 0.264, cell-free background 0.041
[9] = arabinose 100000 nM, raw OD600 reference: median of DMSO wells 0.201, cell-free background 0.041
[10] = arabinose 1000000 nM, raw OD600 reference: median of DMSO wells 0.193, cell-free background 0.041
[11] = arabinose 10000000 nM, raw OD600 reference: median of DMSO wells 0.146, cell-free background 0.041
[12] = arabinose induction (level): High, raw OD600 reference: median of DMSO wells 0.331, cell-free background 0.041
[13] = arabinose induction (level): Low, raw OD600 reference: median of DMSO wells 0.417, cell-free background 0.041
[14] = arabinose induction (level): High, raw OD600 reference: median of DMSO wells […], cell-free background 0.041
[15] = arabinose induction (level): Low, raw OD600 reference: median of DMSO wells 0.227, cell-free background 0.041
[16] = arabinose 100 nM, raw OD600 reference: median of DMSO wells 0.413, cell-free background 0.052
[17] = arabinose 10000000 nM, raw OD600 reference: median of DMSO wells […], cell-free background 0.052

| SMILES | growth [1] | growth [2, 7] | growth [2, 8] | growth [2, 9] | growth [2, 10] | growth [2, 11] | growth [3, 12] | growth [3, 13] | growth [4, 14] | growth [4, 15] | growth [5] | growth [6, 16] | growth [6, 17] |
| --- | --- | --- | --- | --- | --- | --- | --- | --- | --- | --- | --- | --- | --- |
| COc1ccc(C(=O)c2ccccc2)c(O)c1 [Oxybenzone] | 0.114 ± 0.003 | 0.148 ± 0.011 | 0.15 ± 0.004 | 0.151 ± 0.017 | 0.0914 ± 0.0039 | 0.0993 ± 0.0024 | 0.223 ± 0.023 | 0.334 ± 0.01 | 0.186 ± 0.015 | 0.257 ± 0.0051 | 0.27 ± 0.011 | 0.377 ± 0.022 | 0.146 ± 0.021 |
| CC(C)Cn1cnc2c(N)nc3ccccc3c21 [Imiquimod] | 0.224 ± 0.017 | 0.282 ± 0.0092 | 0.282 ± 0.01 | 0.165 ± 0.012 | 0.178 ± 0.014 | 0.158 ± 0.01 | 0.209 ± 0.026 | 0.392 ± 0.024 | 0.21 ± 0.011 | 0.261 ± 0.045 | 0.574 ± 0.048 | 0.411 ± 0.0054 | 0.301 ± 0.015 |
| CCN(CC)CCCC(C)Nc1c2ccc(Cl)cc2nc2ccc(OC)cc12 (centres undefined) [Quinacrine dihydrochloride hydrate] | 0.0702 ± 0.00072 | 0.0775 ± 0.016 | 0.0444 ± 0.00085 | 0.104 ± 0.0031 | 0.04497 ± 0.00023 | 0.1 ± 0.0037 | 0.0701 ± 0.0057 | 0.0679 ± 0.006 | 0.156 ± 0.022 | 0.0986 ± 0.073 | 0.125 ± 0.049 | 0.421 ± 0.0083 | 0.222 ± 0.025 |
| COCC1=C(C(=O)OC(C)OC(=O)OC(C)C)N2C(=O)[C@@H](NC(=O)/C(=N\OC)c3csc(N)n3)[C@H]2SC1 (some centres undefined) [Cefpodoxime proxetil] | 0.2132 ± 0.002 | 0.116 ± 0.0091 | 0.0588 ± 0.0019 | 0.22 ± 0.011 | 0.166 ± 0.008 | 0.165 ± 0.0036 | 0.215 ± 0.051 | 0.179 ± 0.034 | 0.202 ± 0.05 | 0.285 ± 0.049 | 0.425 ± 0.044 | 0.0545 ± 0.0063 | 0.278 ± 0.016 |
| CN1[C@@H]2CC[C@H]1C[C@@H](OC(c1ccccc1)c1ccccc1)C2 [Benztropine mesylate] | 0.1702 ± 0.0017 | 0.219 ± 0.0061 | 0.289 ± 0.037 | 0.165 ± 0.0036 | 0.133 ± 0.0073 | 0.166 ± 0.0023 | 0.137 ± 0.018 | 0.253 ± 0.076 | 0.166 ± 0.0063 | 0.201 ± 0.011 | 0.487 ± 0.029 | 0.4104 ± 0.0035 | 0.288 ± 0.0043 |
| CCCCNc1ccc(C(=O)OCCN(C)C)cc1 | 0.208 ± 0.0034 | 0.273 ± 0.006 | 0.255 ± 0.003 | 0.186 ± 0.0077 | 0.166 ± 0.0023 | 0.146 ± 0.0066 | 0.266 ± 0.033 | 0.354 ± 0.021 | 0.174 ± 0.019 | 0.186 ± 0.0082 | 0.468 ± 0.0089 | 0.396 ± 0.019 | 0.346 ± 0.018 |
| CCC(NC(C)C)C(O)c1ccc(O)c(O)c1 (centres undefined) [Isoetharine mesylate salt] | 0.196 ± 0.0071 | 0.303 ± 0.012 | 0.277 ± 0.005 | 0.188 ± 0.018 | 0.18 ± 0.0035 | 0.155 ± 0.0024 | 0.309 ± 0.11 | 0.37 ± 0.062 | 0.187 ± 0.0097 | 0.226 ± 0.031 | 0.64 ± 0.039 | 0.401 ± 0.032 | 0.344 ± 0.019 |
| C[C@H]1O[C@H](O[C@H]2[C@H](O)[C@@H](O)[C@@H](O[C@@H]([C@H](O)[C@@H](O)C=O)[C@H](O)CO)O[C@@H]2CO)[C@H](O)[C@@H](O)[C@@H]1N[C@H]1C=C(CO)[C@@H](O)[C@H](O)[C@H]1O [Acarbose] | 0.261 ± 0.0036 | 0.313 ± 0.0078 | 0.25 ± 0.005 | 0.244 ± 0.0037 | 0.182 ± 0.0045 | 0.145 ± 0.013 | 0.322 ± 0.026 | 0.476 ± 0.036 | 0.196 ± 0.018 | 0.236 ± 0.037 | 0.458 ± 0.0055 | 0.396 ± 0.013 | 0.3792 ± 0.0032 |
